Screening data deposited in PubChem by Sanford-Burnham Center for Chemical Genomics.
hiPSC survival = increases survival of single human iPS cells; hiPSC single-cell survival, ATPlite luminescence; 100% = ROCK inhibitor wells, 0% = DMSO; 360,000 tested, 0.044% active; survival enhancement, % at 20 µM; in the data active = survival enhancement above about 18%;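 also: cells exposed to compounds for 16 hours before the ATP read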
CRFBP-R2 block = antagonists of CRF-binding protein/CRF-R2 receptor complex | HEK293 CRF-R2/CRF-BP, CRF-induced calcium fluorescence | inhibition, % at 11.8 µM | 350,000 tested, 0.59% active | AID 588475;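 active = inhibition of the ligand-induced calcium signal above about 50% at the single tested concentration, limit read from the data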
SKN-1 inh = inhibitors of C. elegans SKN-1; C. elegans VP596 Pgst-4::GFP/RFP ratio, acrylamide-induced, 24 h; inhibition, % at 21.8 µM; 360,000 tested, 0.49% active; AID 624304;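 active = interference check ratio from 0.5 to 1.5 plus GFP to RFP signal ratio inhibition reaching or exceeding a fixed threshold, cut at about 30% in these data, passing the limit was not always enough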
H9c2 protect = myocardial damage modulation in H9c2 cells; protection from H2O2 cell death, % at 20 µM; H9c2 cardiomyocytes, H2O2 injury protection, ATPLite, 2 h; 360,000 tested, 0.63% active;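 active = compounds giving at least 50% protection of heart cells from peroxide-induced death in the single-dose screen, raw or plate-pattern-corrected value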
TAG inh = inhibitors of triacylglycerol accumulation. H9c2 cells, Nile Red lipid (TAG) fluorescence; cells loaded with 200 µM oleic acid. inhibition, % at 12.5 µM. 230,000 tested, 0.66% active;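 active = pattern-corrected inhibition of lipid staining of at least 50% with the nuclear-stain viability signal not falling by more than 50%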
CRFR2-BP ag = agonists of human CRF-binding protein/CRF-R2 receptor complex. HEK293 CRF-R2/CRF-BP, calcium dye fluorescence (FLIPR); percent of saturating CRF peptide response. 350,000 tested, 0.46% active. AID 588473. activation, % at 13.2 µM;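 active = activation of at least 50%, plus an integration ratio under a set limit after plate pattern correction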
Each line names hits and unclear results; the compound was inactive in the other large screens. Hits are enriched below; roughly 2.5% of the tested compounds scored in any of these assays.

CSc1nc(N)nc2c1ncn2CC(=O)N[C@H](C)c1cccc2ccccc12	none
O=c1c(N=Nc2ccc(O)cc2)c(-c2ccccc2)[nH]n1-c1ccc([N+](=O)[O-])cc1	TAG inh 88
O=C1NN(CCO)C(=S)Nc2ccccc21	none
O=P(c1ccccc1)(c1ccccc1)c1cc(S(=O)(=O)O)ccc1O	CRFR2-BP ag 115 (no result: TAG inh)
C=CCOc1ccc2ccccc2c1CNCCCN1CCOCC1	none (no result: TAG inh)
COc1ccc(-c2ccc3c(c2)S(=O)(=O)c2cccc(C(=O)N4CCN(c5c(Cl)cncc5Cl)CC4)c2C3=O)cc1OC	H9c2 protect 66.4
COc1cccc(N2CCN(S(=O)(=O)c3c(C)[nH]c(C)c3C(=O)N3CCCC3)CC2)c1	CRFBP-R2 block 120 (no result: TAG inh)
COc1ccc2ccccc2c1CNCCCN1CCOCC1	CRFBP-R2 block 67
CC1CCN(C(C)C(=O)Nc2ccccc2-c2ccccc2)CC1 (stereo not drawn)	SKN-1 inh 44
O=C1NC[C@H](CCCCN2CCN(Cc3ccccc3)C(=O)C2=O)N(CCC2CCCCC2)C1=O	none (no result: CRFBP-R2 block, H9c2 protect, TAG inh, CRFR2-BP ag)
NC(=O)c1nsc(C(=O)N(CCc2ccccc2)C(C(=O)NC2CCCC2)c2ccco2)c1N (stereo not drawn)	H9c2 protect 78.0 (no result: TAG inh)
CSc1ccc(OC2(C)CCN(Cc3ccc(OC(C)C)cc3)C2)cc1 (stereo not drawn)	none (no result: CRFBP-R2 block, CRFR2-BP ag)
O=C(NCC1CC1)c1ccc(-c2cn[nH]c2)c2ccoc12	hiPSC survival 42.6, SKN-1 inh 35.0 (no result: CRFBP-R2 block, CRFR2-BP ag)
COc1cccc(NC(=O)CCSc2ccc(C)cc2)c1	none
CCN(CC)c1ccc(N=Nc2ncn[nH]2)cc1	SKN-1 inh 45.6 (no result: TAG inh)
O=C(CNC(=O)c1cccc(Br)c1)N/N=C/c1cc(Br)cc(Br)c1O	H9c2 protect 58.9
S=c1[nH]c2ccccc2n2c(=S)[nH]nc12	CRFBP-R2 block 55 (no result: TAG inh)
Cc1ccc(-c2csc(NC(=O)c3ccno3)n2)cc1	SKN-1 inh 37.4
CN(C)c1ccc(-c2ccnc3c2CC(C)(C(=O)Nc2ccc(Cl)c(C(F)(F)F)c2)O3)cc1 (stereo not drawn)	hiPSC survival 19.7 (no result: CRFBP-R2 block, CRFR2-BP ag)
CCOC(=O)CN(C(=O)CNC(=O)c1ccco1)C(C(=O)NC1CCCCC1)c1cccnc1 (stereo not drawn)	none (no result: TAG inh)
COc1ccc(-c2ccc3c(c2)S(=O)(=O)c2cccc(C(=O)NC[C@@H]4CCCO4)c2C3=O)cc1OC	H9c2 protect 63.2
COC(=O)c1cc(S(=O)(=O)NCCN2CCN(c3ccccc3F)CC2)c[nH]1	none (no result: TAG inh)
CCOc1ccccc1NC(=O)CSc1ncnc2c1oc1ccccc12	SKN-1 inh 34.5 (no result: TAG inh)
CN(C)/C=C/C1=C([N+](=O)[O-])C(c2cccc([N+](=O)[O-])c2)NC(=O)N1 (stereo not drawn)	none
O=S(=O)(Nc1nc2c(s1)CCCC2)c1ccc2ccccc2c1	none
O=C(CCl)N(c1ccccc1)c1c[nH]c2ccccc12	TAG inh 78.7
N/C(=N\N=C/c1ccc(F)cc1)N/N=C\c1ccc(F)cc1	SKN-1 inh 51
Cc1ccc(S(=O)(=O)NC(=O)Nc2ccc(N(C)C)cc2)cc1	TAG inh 59.6
CCOC(=O)c1c(C)[nH]c(C(=O)COC(=O)c2oc3ccccc3c2C)c1C	none
c1ccc(-c2nc3nonc3nc2-c2ccccc2)cc1	CRFBP-R2 block 54.2
COc1ccccc1-c1cc(C(=O)NC2CCN(C)CC2)c2ccc(Cl)c(C)c2n1	TAG inh 102.6
Cn1nc(C(C)(C)C)cc1C(=O)N1CCCC(C)(C(=O)NS(=O)(=O)C2CC2)C1 (stereo not drawn)	none (no result: CRFBP-R2 block, CRFR2-BP ag)
NC(=S)n1[nH]c(-c2ccc([N+](=O)[O-])cc2)c(N=Nc2ccc(Cl)cc2)c1=O	none
C=CCn1cnc2c(c1=O)c1nc3ccccc3nc1n2/N=C/c1cccc(OC)c1	none (no result: TAG inh)
CCN(CC)c1ccc2c(c1)OC(N)=C(C#N)C2c1cccnc1 (stereo not drawn)	CRFR2-BP ag 181.4
COc1ccc(OC)c(C2CC(=O)c3c([nH]c(C(=O)OCC4CCCO4)c3C)C2)c1 (stereo not drawn)	H9c2 protect 71.0 (no result: TAG inh)
Cc1c(Cl)cnc(NC(=O)COC(=O)c2cccs2)c1Cl	none
O=C(O)c1ccc(-c2cccc(-c3nn4c(=O)cc(N5CCNCC5)nc4s3)c2)cc1	none (no result: CRFBP-R2 block, CRFR2-BP ag)
CN(C)C(=O)CCc1ccc2c3c([nH]c2c1)[C@]1(C)[C@@H](C(=O)N2CCOCC2)C[C@H](CC(=O)NCCCn2ccnc2)C(=O)N1CC3	none
COCc1cc(C)nc(SCC(=O)c2ccc(O)c(O)c2)c1C#N	H9c2 protect 76.1 (no result: TAG inh)
CC=CCn1c(SCc2ccccc2)nc2c1c(=O)[nH]c(=O)n2C	none (no result: CRFBP-R2 block, CRFR2-BP ag)
COC(=O)c1cn(CC(=O)Nc2ccc(F)cc2)c2ccccc12	none
COc1cc(C(=O)NC2CC2)cc(OC)c1OC	none (no result: CRFBP-R2 block, H9c2 protect, TAG inh, CRFR2-BP ag)
O=C(Nc1nc(-c2ccc(Cl)s2)cs1)c1cccs1	SKN-1 inh 48 (no result: TAG inh)
CCOC(=O)c1c2c3c(cccc3n(C)c1=O)C(=O)c1ccccc1-2	H9c2 protect 75.0 (no result: TAG inh)
CCN1/C(=C/c2ccc3cc(C)ccc3[n+]2CC)Sc2ccccc21	CRFR2-BP ag 155 (no result: TAG inh)
N=c1oc2ccccc2cc1-c1nc(-c2ccccc2)cs1	SKN-1 inh 58.1 (no result: TAG inh)
CCN(Cc1nc2cc(Cl)ccc2c(=O)[nH]1)C(=O)CN1C(=O)NC2(CCCCC2C)C1=O (stereo not drawn)	none
CCOC(=O)C1=CC[C@@H](c2ccccc2)N(S(=O)(=O)c2ccc(C)cc2)[C@H]1C#N	none (no result: CRFBP-R2 block, TAG inh, CRFR2-BP ag)
CC(=O)NC(CC(=O)Nc1ccc(S(=O)(=O)NC2=NCCCCC2)cc1)c1ccccc1 (stereo not drawn)	none
O=C1CC(c2ccccc2)=C(c2ccccc2)C1c1ccccc1 (stereo not drawn)	none
Cc1cc(=O)[nH]c(Nc2cccc(Cl)c2C)n1	none (no result: TAG inh)
COc1ccc(Cc2nc(-c3ccc(Cl)cc3)no2)cc1	CRFBP-R2 block 50.5, SKN-1 inh 35.4
O=C(N/N=C/c1c(O)n(Cc2ccccc2)c(=O)c2ccccc12)c1cccnc1	CRFR2-BP ag 64
O=C(NCc1ccc2c(c1)OCO2)c1cccc(N2CCCC2=O)c1	SKN-1 inh 43
C#CCOCCOCCOCCNc1nc(N2CCN(C(=O)CCCCCCCCCCNC(=O)[C@H]([C@@H](C)CC)n3cc(CCCCCN)nn3)CC2)nc(N2CCN(C(=O)CCCCCCCCCCNC(=O)[C@@H]([C@H](C)O)n3cc(C)nn3)CC2)n1	none
Cc1cc(O)c(C2=Nc3ccccc3SC(c3ccc(Cl)cc3)C2)c(=O)o1 (stereo not drawn)	CRFBP-R2 block 84
Cc1nn(-c2ccccc2)c(N2CCCC2)c1/C=N/NC(=O)c1cc(-c2ccccn2)nc2ccccc12	H9c2 protect 57 (no result: TAG inh)
O=C(Nc1ccc(SC(F)F)cc1)c1ccc2c(=O)n3c(nc2c1)CCC3	CRFR2-BP ag 74.0
CCc1sc(C(=O)Nc2nccs2)cc1C	none (no result: TAG inh)
CC1(C(=O)NS(=O)(=O)c2ccccc2C(F)(F)F)CCN1C(=O)COc1ccc(Cl)cc1 (stereo not drawn)	none (no result: CRFBP-R2 block, CRFR2-BP ag)
O=C(C1=NN(c2ccccc2)C2C(=O)N(c3ccccc3)C(=O)C12)c1ccccc1 (stereo not drawn)	CRFR2-BP ag 68
CCOC(=O)C1(C)CCN1C(=O)c1ccc(SC(F)(F)F)cc1 (stereo not drawn)	none (no result: CRFBP-R2 block, CRFR2-BP ag)
